This is a sample that favours compounds with a hit; in the whole collection about 6.5% have one here.
VACV Venus inh: qHTS for Stage-Specific Inhibitors of Vaccinia Orthopoxvirus: Venus Reporter Primary qHTS | Vaccinia virus Venus reporter expression, fluorescence | Potency, µM (titrated, usually from 36.5 µM), inactives show at the highest dose activity change, negative = inhibition, most hits filed as inhibitors | 330,000 tested, 0.46% active; calls by dose curve; tested in A549 cells; note: potency is the fitted concentration of half-maximal effect; nearly all actives have a fitted effect of over 30% in size
FMDV inh: High Throughput Screening for Foot and Mouth Disease Virus Antivirals; FMDV antiviral cell-based qHTS; Potency, µM (highest dose often 57.9 µM), without a hit: at the highest dose activity change, negative = inhibition, most hits filed as inhibitors; 410,000 tested, 1.2% active; calls by dose curve; tested in HEK293T cells; note: read-out not given here; potency is the fitted concentration of half-maximal effect; nearly all actives have a fitted effect of over 45% in size
LASV entry inh: qHTS for Inhibitors of binding or entry into cells for Lassa Virus; Potency, µM (doses to about 37.9 µM), without a hit: at the highest dose activity change, negative = inhibition, usual class: inhibitors; 300,000 tested, 1.2% active; Lassa virus pseudotype entry inhibition, cell reporter; AID 540256, 2011; calls by dose curve; tested in HEK293 cells; note: potency is the fitted concentration of half-maximal effect; nearly all actives have a fitted effect of over 50% in size
HCMV antiviral: qHTS Assay for inhibitors of the human cytomegalovirus (HCMV). HFF cells, HCMV-luciferase reporter, 72 h; stronger effect = lower value. activity change, negative = inhibition, % at 57.5 µM. 410,000 tested, 4.5% active. AID 1259415, 2018; in the data active = activity change below about -60%; inconclusive = no clear call, values can overlap the other calls; inactive = above about -39%
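After 16 h attachment at 37C, HFF cells received test compound and HCMV-luciferase (1 PFU/cell); reporter luminescence read 72 h later, data normalized against buffer-only and known inhibitor Salinomycin.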
Marburg entry inh: qHTS for inhibitors of binding or entry into cells for Marburg Virus; Marburg virus pseudotyped entry inhibition, cell reporter; Potency, µM (titrated, usually from 37.8 µM), inactives show at the highest dose activity change, negative = inhibition, hits mostly inhibitors; 300,000 tested, 1.8% active; AID 540276, 2011; calls by dose curve; tested in HEK293 cells; note: potency is the fitted concentration of half-maximal effect
Vaccinia mCherry: qHTS for Stage-Specific Inhibitors of Vaccinia Orthopoxvirus: mCherry Reporter Primary qHTS. Vaccinia virus mCherry reporter infection, fluorescence. Potency, µM (doses to about 36.5 µM), inactives show at the top dose activity change, negative = inhibition, actives largely listed as inhibitors. AID 720579, 2013. 310,000 tested, 0.63% active; calls by dose curve; tested in A549 cells; note: potency is the fitted concentration of half-maximal effect; nearly all actives have a fitted effect of over 35% in size
Active calls of the source: *; i = inactive; ? = inconclusive; . = no result given; + = active, no number; ! = not confirmed by another sample; [ ] = dose if it differs, or a comment. % is set by controls: 0 for no effect and ±100 for the full control effect.

SMILES	VACV Venus inh	FMDV inh	LASV entry inh	HCMV antiviral	Marburg entry inh	Vaccinia mCherry
Cc1c(NC(=S)N/N=C/C=C/c2ccccc2)c(=O)n(-c2ccccc2)n1C	-17%	-12%	6%[46.1 µM]	-18	-2%[46.1 µM]	-10%
Cn1c(COc2ccccc2)nnc1SCc1nc2ccccc2[nH]1	-26%	-4%	27%	10	18%	-14%
CC(=O)N1CCOc2ccc(S(=O)(=O)NCC3CCC(C(=O)NCCC(C)C)CC3)cc21 (configuration not stated)	-5%	-15%	-8%[46.1 µM]	?	27%[46.1 µM]	-14%
Cc1cccc(NC(=S)NCC(c2cccnc2)N(C)C)c1 (configuration not stated)	-11%	-20%	0%	-71*	1%	i
Cc1ccc(-n2c(-c3ccc(Br)cc3)c[n+]3c2CCc2ccc4cccnc4c2-3)cc1	.	1.1µM*	6.5µM*	-104*	2.3µM*!	.
CC(=O)O[C@@]12CO[C@@H]1C[C@@H](O)[C@@]1(C)C(=O)[C@H](O)C3=C(C)[C@@H](OC(=O)[C@H](O)[C@@H](NC(=O)c4ccccc4)c4ccccc4)C[C@@](O)([C@@H](OC(=O)c4ccccc4)C12)C3(C)C (some centres not stated)	-21%	-23%	.	?	.	?
Cc1cc(/C=C2\SC(=S)N(C)C2=O)c(C)n1-c1cccc(O)c1	-8%	1.3µM*	.	-92*	.	?
CC1CCN(C(=O)c2ccc(S(=O)(=O)Cc3cccc(F)c3)c([N+](=O)[O-])c2)CC1	-8%	?	-5%	-84*	?	-10%
O=C(NCCc1ccccc1)c1nccc2ccccc12	-15%	57%	.	42	.	i
O=S(=O)(c1ccccc1Br)N1CCN(c2nc(-c3cccs3)nc3ccccc23)CC1	-9%	.	.	.	.	-13%
Cc1nc2ccc(NS(=O)(=O)c3ccc(C)c(C)c3)cc2s1	?	-1%	-12%	-88*	?	-8%
CCN(Cc1ccccc1)S(=O)(=O)c1ccc(C(=O)N(CCCN(C)C)c2nc3cc4c(cc3s2)OCO4)cc1	?	-5%	?	-65*	?	-18%
O=S(=O)(c1ccccc1Br)N1CCN(c2nc(-c3ccccc3)nc3ccccc23)CC1	-7%	.	.	.	.	-13%
Cc1c(C(=O)NCCc2ccccc2)oc2ccc(S(=O)(=O)N3CCC4(CC3)OCCO4)cc12	-13%	?	23µM*	-15	?	-11%
O=C(Nc1ccc2nc(SCC(=O)N3CCCC3)sc2c1)c1ccc(F)cc1	-12%	-9%	-22%[46.1 µM]	25	-3%[46.1 µM]	-7%
O=[N+]([O-])c1cc(S(=O)(=O)N2CCCC2)ccc1O	-9%	-10%	7%	16	?	-11%
CC[n+]1c(-c2ccccc2)csc1Nc1c(C)n(C)n(-c2ccccc2)c1=O	.	-15%	.	-39	.	.
COc1cc2c(cc1OC)C(c1cc(Br)ccc1F)N(C(=O)CCl)CC2 (configuration not stated)	?	28µM*	.	-93*	-4%	?
O=C(N/N=C/c1ccc2c(c1)OCO2)c1cc(-c2ccccc2)nc2ccccc12	0%	4%	?	-34	?	?
COc1ccccc1CN1CC(C(=O)NCc2nc3ccccc3n2C)CCC1=O (configuration not stated)	-14%	-6%	1%	-64*	-15%	i
Cc1cccc(Cn2c(=O)n(CC3CCC(C(=O)N4CCC(C)CC4)CC3)c(=O)c3sccc32)c1 (configuration not stated)	?	32µM*	?	-3	.	?
C[C@@H](OC(=O)c1[nH]cnc1C(=O)NCc1ccc(CNC(=O)OC(C)(C)C)cc1)c1ccccc1	?	32µM*	.	-15	.	?
CCN1C2=C(C=C/C1=C1\C(=O)N(C)C(=S)N1C1CCCCC1)CCCC2	.	.	.	.	2%[46.1 µM]	.
O=C(C[n+]1cc(-c2ccc(Cl)cc2)n2c1CCCCC2)c1ccccc1	-13%	1%	-18%	-6	-7%	i
CS(=O)(=O)N1CCc2cc(C(=O)Nc3ccc(Cl)c(C(F)(F)F)c3)ccc21	-15%	-13%	?	-71*	?	-24%
Cc1cc(/C=C2\SC(=S)N(C)C2=O)c(C)n1-c1ccccc1O	3%	?	?	0	?	?

Compound activity from PubChem.
